# The list is not random: actives were taken first. Their share in the collection is about 2.8%.
# MITF TRPM1 HTS: activators of MITF-driven TRPM1 promoter reporter, primary screen, cell-based, SK-MEL-5, luciferase, single point. SK-MEL-5 TRPM1-promoter luciferase, 24 h; % of positive control, neutral wells = 0. activation, % at 12.5 µM. 300,000 tested, 0.75% active. AID 588334, 2011;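 active = mean activation of at least 80% with every replicate also reaching 80%; inconclusive = mean reaches 80% but some replicate falls short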;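 also: 0% = neutral control wells and 100% = parthenolide positive control wells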
# GAA850 FXN act: FXN promoter activators, primary screen, cell-based, luciferase luminescence, HEK293 lucGAA850 | HEK293 lucGAA850 FXN promoter luciferase reporter, 24 h; percent of 10 µM SAHA response | activation, % at 6 µM | 360,000 tested, 0.56% active | AID 540364, 2011;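 active = activation above the average of all compounds screened plus 3 SD, cutoff fixed separately per campaign, cut at about 7.5% in these data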;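 also: 0% = DMSO wells and 100% = 10 µM SAHA wells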
# esBAF inh: Bmi1 luciferase reporter increase in mESCs, primary screen, esBAF inhibitor project, mouse ES cells, Bmi1 luciferase knock-in, single point; AID 602393, 2012; reporter increase, % at 12.5 µM; 24 h; 100% = twice the neutral-well signal; 350,000 tested, 2% active; in the data active = activation above about 40%; inconclusive = no clear call, values can overlap the other calls;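 also: 0% = median of the plate's neutral control wells and 100% = double that signal; a rise in the Bmi1 reporter signal indicates esBAF inhibition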
# Wnt act: Wnt/beta-catenin pathway activators, primary screen, cell-based, plate reader, single point | Wnt/beta-catenin reporter cell assay, activator | activation, % at 9.35 µM | 300,000 tested, 1.2% active; in the data active = activation above about 30%, passing the limit was not always enough; inconclusive = no clear call, values can overlap the other calls;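 also: 0% = neutral control wells and 100% = positive control wells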
# GAA30 FXN cntr: GAA30 FXN promoter activators, confirmation, counter-screen for GAA850 frataxin promoter activator project, cell-based, luminescence, HEK293, lucGAA30, triplicate. HEK293 lucGAA30 FXN promoter luciferase, 24 h; DMSO = 0%, 5 µM ipriflavone = 100%. AID 588350, 2011. 1,900 tested, 66% active. activation, % at 6 µM. shares compounds with GAA850 FXN act;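 active = mean activation above the mean of solvent-only control wells plus 3 SD, cut at about 22% in these data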;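 also: counterscreen of GAA850 promoter hits where activity marks nonselective or luminescence artifacts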
# FXN GAA850 conf: FXN GAA850 promoter activators in reporter cells, confirmation, cell-based, luminescence, HEK293 lucGAA850, triplicate. 1,900 tested, 86% active. AID 588351, 2011. HEK293 lucGAA850 FXN promoter luciferase reporter, 24 h; 100% = activation by SAHA. activation, % at 6 µM. shares compounds with GAA850 FXN act;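 active = mean activation above a set limit taken from the primary screen, cut at about 8% in these data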;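 also: 0% = DMSO wells and 100% = 10 µM SAHA wells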
# * hit, by the source's call; ? = inconclusive; · = no result given.
SMILES,MITF TRPM1 HTS,GAA850 FXN act,esBAF inh,Wnt act,GAA30 FXN cntr,FXN GAA850 conf
Cc1ccc(-c2nc(Nc3ccccc3)n[nH]2)cc1,40,7.7*,·,45*,112*,38*
c1ccc(-n2cnnc2SCc2nc3ccccc3s2)cc1,·,7.8*,36,51*,94*,26*
CCN(Cc1cnn(C)c1)C(=O)c1cc(COc2cc(C)c(Cl)c(C)c2)on1,32,0,22,9,·,·
C[C@H](CO)N1C[C@H](C)[C@@H](CN(C)C(=O)c2cccc(F)c2)Oc2ncc(-c3cccnc3)cc2C1=O,·,·,2,·,·,·
CCOC(=O)C1=C(O)/C(=C/c2cc(OC)c(OC)c(OC)c2)SC1=Nc1ccc(OC)cc1,-3,9.6*,·,·,17,11*
Cc1cccc(C2CC(c3ccccc3)Nc3ncnn32)c1 (configuration not stated),·,19*,11,-1,10,9.6*
O=C(NC1CCCC1)c1cc2ccccc2o1,24,4,·,27,·,·
CON(C)c1nc(OCCNC(=O)OCc2ccc(Cl)cc2C)nc(N(C)C)n1,5,12*,4,-3,21,6
Brc1ccccc1-n1nnc(-c2cccnc2)n1,?,2,?,24,·,·
C=CCn1c(SC(C)C(=O)NCc2ccc3c(c2)OCO3)nc2scc(-c3ccccc3)c2c1=O (configuration not stated),-4,7.8*,-8,·,12,10*
Cc1cc(C)n2nc(/C(C#N)=C/c3ccccn3)c(C#N)c2n1,-7,16*,-1,4,32*,37*
Cc1cc(C)nc(SC2c3cccc4cccc(c34)C2NS(=O)(=O)c2ccccc2)n1 (configuration not stated),5,8.6*,·,-6,15,14*
C[C@H](CO)N1C[C@H](C)[C@H](CN(C)C(=O)c2cnccn2)Oc2ncc(-c3cccc(F)c3)cc2C1=O,·,·,-5,·,·,·
Nc1nc(Nc2ccccc2)nc(N2CCCC2)c1[N+](=O)[O-],34,11*,50*,21,75*,39*
Fc1ccc(Nc2nc(-c3ccncc3)cs2)cc1,84*,7.9*,·,28,89*,33*
O=C(NC(=S)NC1CCN(Cc2ccccc2)CC1)c1ccc(F)cc1,-13,1,1,1,·,·
COC(=O)N1[C@H](C)C=C[C@]1(Cc1ccccc1)C(=O)NCCCNc1ncc(C(F)(F)F)cc1Cl,-2,7.8*,12,-6,23*,11*
O=[N+]([O-])c1ccc(C=Nc2ccc(Cl)c([N+](=O)[O-])c2)s1,-70,4,-47,-1,·,·
CC(C)(C)C(=O)Nc1nc2c(s1)CN(Cc1ccccc1)CC2,72,5,·,-2,·,·
CS(=O)(=O)c1ccc(C(=O)OCC(=O)Nc2cccnc2Cl)cc1[N+](=O)[O-],-29,8.0*,2,·,31*,20*
COCC(=O)N1C[C@@H](C)[C@@H](OC)CN(C)C(=O)c2ccc(NC(=O)c3ccc(OC)cc3)cc2OC[C@@H]1C,·,·,-19,·,·,·
COC(=O)N=Nc1c(O)[nH]c2ccc(Br)cc12,-12,10*,-15,53*,144*,32*
O/N=C(/CCc1ccccc1)c1ccc2c(c1)OCCO2,92*,8.0*,46*,9,117*,33*
CCOC(=O)c1[nH]c2ccc(OC)cc2c1NC(=O)c1ccccc1C(=O)O,13,8.0*,·,13,28*,13*
CCOC(=O)C/C(=N\Nc1ncnc2ccccc12)c1ccccc1,41,8.3*,43*,27,84*,35*
SMILES,MITF TRPM1 HTS,GAA850 FXN act,esBAF inh,Wnt act,GAA30 FXN cntr,FXN GAA850 conf
Cc1ccc([N+](=O)[O-])cc1-c1ccc(/C=C(\C#N)c2[nH]nc(N)c2C#N)o1,43,8.7*,83*,?,48*,20*
O=C(/C=C/c1ccc(O)c(O)c1)c1ccccc1O,65,13*,·,47*,75*,35*
O=C(c1ccc(-c2ccc([N+](=O)[O-])cc2)o1)N1CCCCC1,51,8.5*,·,75*,125*,44*
C[C@@H]1CN([C@H](C)CO)C(=O)c2c(c3ccccc3n2C)-c2ccccc2CO[C@@H]1CN(C)C(=O)Nc1ccc2c(c1)OCO2,·,-7,3,-2,·,·
c1cncc(CNc2cccc(-c3nc4ccccc4[nH]3)c2)c1,58,8.5*,·,50*,89*,28*
CC(C)(C)n1nnnc1C(c1cccs1)N(Cc1ccc(Cl)cc1)CC1CCCO1 (configuration not stated),-6,7.8*,·,·,20,17*
CCOc1ccc2c(c1)c(N=Nc1cccc(C(=O)O)c1)c(O)n2C,40,8.8*,·,·,107*,38*
CO[C@H]1CN(C)C(=O)c2cc(NC(=O)C3CC3)ccc2OC[C@@H](C)N(Cc2nccs2)C[C@H]1C,·,·,-3,·,·,·
Cc1ccccc1Nc1nc(N)nc(-c2oc3ccccc3c2C)n1,·,8.6*,·,47*,101*,52*
COc1ccc(-c2cc(C(=O)N3CCN(c4ccc(F)cc4)CC3)no2)cc1OC,-6,1,-4,-1,·,·
Cc1ccc2nc3c(cc(S(=O)(=O)c4ccccc4)c(=N)n3Cc3ccco3)c(=O)n2c1,26,9.3*,10,27,22*,7
C[C@H](CO)N1C[C@H](C)[C@H](CN(C)C(=O)Nc2ccc(F)cc2)OCc2ccccc2-c2c(n(C)c3ccccc23)C1=O,·,14*,8,-2,20,9.4*
Cc1ccc(NC(=S)N/N=C/c2ccc([N+](=O)[O-])s2)cc1,-71,11*,·,-1,-97,-29
C[C@H](CO)N1C[C@H](C)[C@H](CN(C)C(=O)Nc2ccc(F)cc2)Oc2c(NS(C)(=O)=O)cccc2C1=O,·,·,-2,·,·,·
O=C(c1cc(-c2ccc(Cl)cc2)on1)N1CCCCCC1,64,6,11,-5,·,·
Cc1noc(C)c1S(=O)(=O)N(C)C[C@H]1OCCCC[C@H](C)Oc2ccc(NS(=O)(=O)c3ccccc3)cc2C(=O)N([C@@H](C)CO)C[C@@H]1C,·,·,-2,·,·,·
C[C@@H]1CN([C@@H](C)CO)C(=O)Cc2cc(NC(=O)NC3CCCCC3)ccc2O[C@H]1CN(C)Cc1ccc(Oc2ccccc2)cc1,·,·,1,·,·,·
Cc1ccc(-c2cc(N)n(Cc3ccc(Cl)cc3)n2)cc1,·,2,17,·,·,·
O=c1[nH]cnc2nc(-c3ccccc3)c(-c3ccccc3)nc12,-14,-1,-9,-3,·,·
